Data taken from PubChem BioAssay AID1159580 (chemical genetic matrix, 2015).
Where “and” joins values, the source holds several entries; their conditions need not be identical. Equal entries are not always repeated. About 2,000 (36%) of roughly 5,500 compounds were called active. Roughly 18% stayed inconclusive and do not appear here. No stated cut-off is given here; in the data, active means normalized growth mostly below about 0.91 (no sharp cut-off); inconclusive means no clear call, values can overlap the other calls; inactive means mostly above about 0.92. The list shows a part of the results. Where a structure was tested more than once in an assay, its records may differ in their call.

Assay: chemical genetic growth profiling, strain panel (AID 1159580);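 further: tested at 20 µM; growth read once vehicle control cultures reached saturation at 30 °C; 1 = growth at the plate median or of vehicle wells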
Conditions: growth OD

Measured: normalized growth

COC(=O)C1=C(C)NC(C)=C(C(=O)OC)C1c1ccccc1[N+](=O)[O-]
inactive: S. cerevisiae deletion strains, locus YKL009W, strain mrt4, stronger effect = lower value 0.959 | S. cerevisiae deletion strains, locus YKL068W, stronger effect = lower value 0.965 | S. cerevisiae deletion strains, locus YKL085W, strain MDH1 (second series), stronger effect = lower value 0.956 | S. cerevisiae deletion strains, locus YKL085W, strain MDH1, stronger effect = lower value 0.956 | S. cerevisiae deletion strains, locus YKR026C, strain gcn3, stronger effect = lower value 0.968 | S. cerevisiae deletion strains, locus YKR091W, strain srl3, stronger effect = lower value 0.954 | S. cerevisiae deletion strains, locus YLL001W, strain dnm1, stronger effect = lower value 0.972 | S. cerevisiae deletion strains, locus YLL026W, stronger effect = lower value 0.946 | S. cerevisiae deletion strains, locus YLL041C, strain sdh2, stronger effect = lower value 0.931 | S. cerevisiae deletion strains, locus YLR058C, strain SHM2, stronger effect = lower value 0.996 | S. cerevisiae deletion strains, locus YLR102C, strain apc9, stronger effect = lower value 0.977 | S. cerevisiae deletion strains, locus YLR113W, strain HOG1, stronger effect = lower value 0.942 | S. cerevisiae deletion strains, locus YLR330W, strain CHS5, stronger effect = lower value 0.931 | S. cerevisiae deletion strains, locus YLR342W, strain FKS1, stronger effect = lower value 0.924 | S. cerevisiae deletion strains, locus YLR357W, strain rsc2, stronger effect = lower value 0.937 | S. cerevisiae deletion strains, locus YLR370C, strain arc18, stronger effect = lower value 0.942 | S. cerevisiae deletion strains, locus YLR371W, strain rom2, stronger effect = lower value 0.918 | S. cerevisiae deletion strains, locus YLR384C, strain iki3, stronger effect = lower value 0.976 | S. cerevisiae deletion strains, locus YML032C, strain rad52, stronger effect = lower value 0.959 | S. cerevisiae deletion strains, locus YML120C, strain ndi1, stronger effect = lower value 0.976 | S. cerevisiae deletion strains, locus YML124C, strain tub3, stronger effect = lower value 0.972 | S. cerevisiae deletion strains, locus YMR078C, strain ctf18, stronger effect = lower value 0.981 | S. cerevisiae deletion strains, locus YMR125W, strain sto1, stronger effect = lower value 1.02 | S. cerevisiae deletion strains, locus YMR129W, stronger effect = lower value 0.958 | S. cerevisiae deletion strains, locus YMR263W, strain SAP30, stronger effect = lower value 1 | S. cerevisiae deletion strains, locus YNL071W, strain lat1, stronger effect = lower value 0.941 | S. cerevisiae deletion strains, locus YNL153C, strain GIM3, stronger effect = lower value 0.939 | S. cerevisiae deletion strains, locus YNL175C, strain NOP13, stronger effect = lower value 1.01 | S. cerevisiae deletion strains, locus YNL183C, strain NPR1, stronger effect = lower value 0.927 | S. cerevisiae deletion strains, locus YNL197C, strain WHI3, stronger effect = lower value 0.997 | S. cerevisiae deletion strains, locus YNL224C, strain SQS1, stronger effect = lower value 1.02 | S. cerevisiae deletion strains, locus YNL248C, strain rpa49, stronger effect = lower value 0.951 | S. cerevisiae deletion strains, locus YNL250W, strain rad50, stronger effect = lower value 0.944 | S. cerevisiae deletion strains, locus YNL298W, strain CLA4, stronger effect = lower value 0.953 | S. cerevisiae deletion strains, locus YNL322C, strain KRE1 (second series), stronger effect = lower value 1 | S. cerevisiae deletion strains, locus YNR049C, strain mso1, stronger effect = lower value 0.962 | S. cerevisiae deletion strains, locus YNR052C, strain pop2, stronger effect = lower value 0.968 | S. cerevisiae deletion strains, locus YOL012C, strain htz1 0.327 | S. cerevisiae deletion strains, locus YOL147C, strain pex11, stronger effect = lower value 0.989 | S. cerevisiae deletion strains, locus YOR001W, strain rrp6, stronger effect = lower value 0.91 | S. cerevisiae deletion strains, locus YOR080W, strain dia2, stronger effect = lower value 0.978 | S. cerevisiae deletion strains, locus YOR083W, strain WHI5 (second series), stronger effect = lower value 1.03 | S. cerevisiae deletion strains, locus YOR083W, strain WHI5, stronger effect = lower value 0.909 | S. cerevisiae deletion strains, locus YOR136W, strain idh2, stronger effect = lower value 0.965 | S. cerevisiae deletion strains, locus YOR144C, strain elg1, stronger effect = lower value 0.99 | S. cerevisiae deletion strains, locus YOR231W, strain MKK1, stronger effect = lower value 0.999 | S. cerevisiae deletion strains, locus YOR270C, strain vph1, stronger effect = lower value 0.884 | S. cerevisiae deletion strains, locus YOR290C, strain snf2, stronger effect = lower value 0.958 | S. cerevisiae deletion strains, locus YOR316C, strain cot1, stronger effect = lower value 0.971 | S. cerevisiae deletion strains, locus YPL078C, strain atp4, stronger effect = lower value 0.984 | S. cerevisiae deletion strains, locus YPL106C, strain sse1, stronger effect = lower value 0.932 | S. cerevisiae deletion strains, locus YPL256C, strain CLN2, stronger effect = lower value 0.932 | S. cerevisiae deletion strains, locus YPR119W, strain clb2, stronger effect = lower value 0.981 | S. cerevisiae deletion strains, locus YPR141C, strain kar3, stronger effect = lower value 0.974 | S. cerevisiae deletion strains, locus YPR163C, strain tif3, stronger effect = lower value 0.958
0.918 (active) and 0.978 (inactive): S. cerevisiae deletion strains, locus YNL322C, strain KRE1, stronger effect = lower value
0.918 (active) and 0.973 (inactive): S. cerevisiae deletion strains, locus YPL241C, strain CIN2, stronger effect = lower value
active: S. cerevisiae deletion strains, locus YKL160W, strain elf1, stronger effect = lower value 0.901 | S. cerevisiae deletion strains, locus YKL190W, strain CNB1, stronger effect = lower value 0.84 | S. cerevisiae deletion strains, locus YKR001C, strain vps1, stronger effect = lower value 0.852 | S. cerevisiae deletion strains, locus YLR027C, strain aat2, stronger effect = lower value 0.899 | S. cerevisiae deletion strains, locus YLR039C, strain RIC1, stronger effect = lower value 0.535 | S. cerevisiae deletion strains, locus YLR221C, strain rsa3, stronger effect = lower value 0.893 | S. cerevisiae deletion strains, locus YLR258W, strain gsy2, stronger effect = lower value 0.886 | S. cerevisiae deletion strains, locus YLR262C, strain YPT6 (second series), stronger effect = lower value 0.44 | S. cerevisiae deletion strains, locus YLR262C, strain YPT6, stronger effect = lower value 0.352 | S. cerevisiae deletion strains, locus YLR268W, strain sec22, stronger effect = lower value 0.764 | S. cerevisiae deletion strains, locus YLR320W, strain mms22, stronger effect = lower value 0.864 | S. cerevisiae deletion strains, locus YLR342W, strain FKS1 (second series), stronger effect = lower value 0.643 | S. cerevisiae deletion strains, locus YLR418C, strain cdc73, stronger effect = lower value 0.706 | S. cerevisiae deletion strains, locus YML016C, strain PPZ1, stronger effect = lower value 0.899 | S. cerevisiae deletion strains, locus YMR058W, strain fet3, stronger effect = lower value 0.231 | S. cerevisiae deletion strains, locus YMR205C, strain PFK2, stronger effect = lower value 0.866 | S. cerevisiae deletion strains, locus YMR223W, strain ubp8, stronger effect = lower value 0.839 | S. cerevisiae deletion strains, locus YMR231W, strain pep5, stronger effect = lower value 0.81 | S. cerevisiae deletion strains, locus YMR307W, strain GAS1, stronger effect = lower value 0.43 and 0.863 | S. cerevisiae deletion strains, locus YNL067W, strain RPL9B, stronger effect = lower value 0.824 | S. cerevisiae deletion strains, locus YNL128W, strain TEP1, stronger effect = lower value 0.642 | S. cerevisiae deletion strains, locus YNL209W, strain ssb2, stronger effect = lower value 0.698 | S. cerevisiae deletion strains, locus YNL233W, strain BNI4, stronger effect = lower value 0.845 | S. cerevisiae deletion strains, locus YNL271C, strain bni1, stronger effect = lower value 0.909 | S. cerevisiae deletion strains, locus YNL307C, strain MCK1, stronger effect = lower value 0.903 | S. cerevisiae deletion strains, locus YOL006C, strain TOP1, stronger effect = lower value 0.202 | S. cerevisiae deletion strains, locus YOR061W, strain CKA2, stronger effect = lower value 0.794 | S. cerevisiae deletion strains, locus YOR069W, strain VPS5, stronger effect = lower value 0.906 | S. cerevisiae deletion strains, locus YOR070C, strain gyp1, stronger effect = lower value 0.916 | S. cerevisiae deletion strains, locus YOR106W, strain vam3, stronger effect = lower value 0.718 | S. cerevisiae deletion strains, locus YOR184W, strain ser1, stronger effect = lower value 0.792 | S. cerevisiae deletion strains, locus YOR265W, strain rbl2, stronger effect = lower value 0.903 | S. cerevisiae deletion strains, locus YPL051W, strain arl3, stronger effect = lower value 0.748 | S. cerevisiae deletion strains, locus YPL055C, strain LGE1, stronger effect = lower value 0.64 | S. cerevisiae deletion strains, locus YPL240C, strain hsp82, stronger effect = lower value 0.9 | S. cerevisiae deletion strains, locus YPR167C, strain met16, stronger effect = lower value 0.903 | S. cerevisiae deletion strains, strain wtn01, stronger effect = lower value 0.772 | S. cerevisiae strains, strain wild type, stronger effect = lower value 0.818
